FBPA Giardia inh = Giardia lamblia aldolase inhibition; purified Giardia FBPA; Potency, µM (series often up to 59.6 µM), usual class: inhibitors; A8B2U2; AID 2451; hit rate 0.71% among 290,000; note: nearly all actives have a fitted effect of over 55% in size
Target sequence (A8B2U2 whole entry, looked up): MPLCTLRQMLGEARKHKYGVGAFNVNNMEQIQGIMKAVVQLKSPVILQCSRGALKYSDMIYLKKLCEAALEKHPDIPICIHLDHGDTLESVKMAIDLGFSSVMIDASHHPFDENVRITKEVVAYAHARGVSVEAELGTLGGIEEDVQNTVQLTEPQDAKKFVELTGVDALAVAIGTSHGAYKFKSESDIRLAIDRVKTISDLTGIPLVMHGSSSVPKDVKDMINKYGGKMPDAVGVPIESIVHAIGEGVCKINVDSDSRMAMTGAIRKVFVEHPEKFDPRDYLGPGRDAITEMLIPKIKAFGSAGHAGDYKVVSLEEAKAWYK
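40 nM FBPA preincubated 10 min at RT with compound (up to 57.5 uM final), then substrate plus GAPDH/TPI/NAD/arsenate coupling and diaphorase/resazurin added. Fluorescence read after 20 min at RT, 525/598 nm.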
LmPK inhibitor = inhibitors of Leishmania mexicana pyruvate kinase; purified LmPK, Kinase-Glo ATP luminescence, 1 h; hit rate 0.37% among 290,000; Q27686; AID 1721; Potency, µM (doses to about 57.5 µM), usual class: inhibitors
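In 50 mM imidazole pH 7.2 with 7 mM MgCl2, LmPK (0.1 nM) turned over PEP (0.5 mM) and ADP (0.1 mM) for 1 h at room temperature. Luciferase read-out of ATP.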
Shiga inhibitor = blocks Shiga toxin action in Vero cells | AID 2315 | Vero cells, Shiga toxin protein synthesis inhibition reporter | hit rate 9.2% among 290,000 | inhibition, % at 38.7 µM; in the data active = inhibition mostly above about 28%, no sharp cut-off; inactive = mostly below about 43%
Sm TGR block = blocks Schistosoma mansoni thioredoxin glutathione reductase. purified TGR, DTNB reduction, TNB absorbance 405 nm. Potency, µM (top dose mostly 114 µM), usual class: inhibitors. AID 485364. hit rate 3% among 360,000; note: nearly all actives have a fitted effect of over 60% in size
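Kinetic colorimetric format: TGR-catalysed, NADPH-driven DTNB reduction monitored via TNB absorbance. Enzyme dispensed at 20 nM; compound exposure 15 min at room temperature before reaction start.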
Cycloheximide cs = counter-screen for Shiga toxin inhibitors: cycloheximide protein synthesis inhibition; cell reporter, cycloheximide protein synthesis inhibition counterscreen; AID 2314; hit rate 12% among 300,000; max response, %; in the data active = max response mostly above about 13%, no sharp cut-off; inactive = mostly below about 14%; note: read at 38.3 µM for the half of the compounds with a filed dose
TbPYK inhibitor = T. brucei pyruvate kinase inhibition; TbPYK enzyme, Kinase-Glo Plus ATP luminescence, 45 min; Potency, µM (highest dose often 76.8 µM), most hits filed as inhibitors; hit rate 0.12% among 410,000; note: nearly all actives have a fitted effect of over 50% in size
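Enzyme and substrate buffer are dispensed first and compound is pin-transferred. ADP at 130 uM final then starts the reaction, which runs 45 min at room temperature. Detection reagent is added for 10 min before luminescence is imaged.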
Of the large screens only hits and unclear results are named; the others gave an inactive call. This is one part of a sample in which hits are shown more often than they occur. Unless noted, calls come from the whole dose curve; as a rule, active = well fitted curve in the direction sought with a large enough effect; inconclusive = small, poorly fitted or top-dose-only effect, or another doubt; inactive = no such curve, though single readings can be large; an effect the other way counts as inactive or inconclusive.

O=C(CSc1nc2ccccc2o1)c1ccc2c(c1)OCCO2	Shiga inhibitor 98, Cycloheximide cs 40
Cc1n[nH]c2ccc(Br)cc2c1=O	none (no result: FBPA Giardia inh, LmPK inhibitor, Shiga inhibitor, Sm TGR block, Cycloheximide cs)
COc1ccc(C(=O)NCCCc2ccccc2)cc1	none (no result: FBPA Giardia inh, LmPK inhibitor, Shiga inhibitor, Sm TGR block, Cycloheximide cs)
Cc1ccccc1CNC(=O)Cn1c(=O)c2cccn2c2cccnc21	none (no result: FBPA Giardia inh, LmPK inhibitor, Shiga inhibitor, Cycloheximide cs)
Cc1ccc(-n2ncc3c(Nc4ccc5c(c4)OCCO5)ncnc32)cc1C	none (no result: FBPA Giardia inh, LmPK inhibitor, Shiga inhibitor, Cycloheximide cs)
CC(C)=NO[C@@H](C)CN1CCCc2nc(C)c(C)cc21	none (no result: LmPK inhibitor, Shiga inhibitor, Sm TGR block, Cycloheximide cs, TbPYK inhibitor)
O=S(=O)(c1cccc(C(F)(F)F)c1)N1CCC(Oc2ccc(-n3cnnn3)cc2)CC1	none (no result: FBPA Giardia inh, LmPK inhibitor, Shiga inhibitor, Cycloheximide cs)
CN(C)c1ccc(CNc2ccc3c(c2)ncn3C(C)(C)C)cc1	Shiga inhibitor 58, Sm TGR block inconclusive, Cycloheximide cs 28
CCn1c(SCc2nc3ccccc3[nH]2)nnc1-c1cccnc1	none
CC(C)n1c(/N=C/c2c[nH]c3ccccc23)nc2ccccc21	Cycloheximide cs 20
COc1cc2cc(CNc3ccccc3)c(=O)n(CC(=O)Nc3cccc(Cl)c3C)c2cc1OC	Sm TGR block inconclusive (no result: FBPA Giardia inh, LmPK inhibitor, Shiga inhibitor, Cycloheximide cs)
Cc1ccc(Sc2nnc(-c3ccccc3)cc2C#N)cc1	none
COc1cc(/C=N/NC(=O)c2ccoc2C)cc(OC)c1OC	none (no result: FBPA Giardia inh, LmPK inhibitor, Shiga inhibitor, Sm TGR block, Cycloheximide cs)
O=[N+]([O-])c1ccc(CN2CCN(c3ccc(Cl)cc3)CC2)o1	FBPA Giardia inh inconclusive, Sm TGR block inconclusive
CCOC(=O)N1CCN(C(=O)COC(=O)CNC(=O)c2ccc(OCC)c(OCC)c2)CC1	none (no result: FBPA Giardia inh, LmPK inhibitor, Shiga inhibitor, Cycloheximide cs)
Cn1c(=O)c2cc(NC(=O)CCc3cccnc3)ccc2n1Cc1ccc(F)cc1	none (no result: FBPA Giardia inh, LmPK inhibitor, Shiga inhibitor, Sm TGR block, Cycloheximide cs)
O=C(O)c1ccc(CSc2nc3ccccc3o2)cc1	none
Cc1ccccc1/C=C1\C(=O)Nc2ccc(F)cc21	none
O=C(Nc1ccc(N2CCCCC2)c(Cl)c1)c1ccc(N2CCOCC2)c([N+](=O)[O-])c1	none
CSC(=NNC(=O)c1ccc(O)cc1)SC	LmPK inhibitor inconclusive, Shiga inhibitor 42
C/C(=N\NC(=O)c1cc(Br)ccc1O)c1cccs1	Shiga inhibitor 126, Cycloheximide cs 37
CCCn1cnc2cc(NCc3ccc(Br)cc3)ccc21	Shiga inhibitor 64, Cycloheximide cs 29
COc1cc(CNc2ccc3c(c2)ncn3C(C)C)cc(OC)c1OC	none (no result: FBPA Giardia inh, LmPK inhibitor, Shiga inhibitor, Cycloheximide cs)
Cc1ccc(-c2csc(Nc3ccc(C(=O)O)cc3)[n+]2Cc2ccccc2)cc1	none (no result: Sm TGR block)
COc1ccc(C(=O)NCC(=O)c2ccccc2)cc1	Cycloheximide cs 36 (no result: Shiga inhibitor)
OCCCc1nc2n(n1)C(c1ccccc1Cl)C=C(c1cccs1)N2 (stereo not drawn)	Sm TGR block 28µM, TbPYK inhibitor inconclusive
CCN(CC)c1ccc(CNc2ccc3c(c2)ncn3CC)cc1	Sm TGR block inconclusive
COc1cc(CNc2ccc3[nH]c(=O)[nH]c3c2)ccc1OCc1cccc(C)c1	Sm TGR block inconclusive, Cycloheximide cs 21
CCOC(=O)C1CCCN(c2ncnc3c2cnn3-c2cccc(C)c2)C1 (stereo not drawn)	Shiga inhibitor 118, Cycloheximide cs 41
Cc1ccc(-c2csc(Nc3ccccc3)[n+]2CCc2ccccc2)cc1	Shiga inhibitor 70, Cycloheximide cs 23
COc1ccc(/C=N/NC(=O)c2ccoc2C)cc1O	LmPK inhibitor inconclusive, Shiga inhibitor 57, Cycloheximide cs 58
O=C(CSc1nc2ccccc2[nH]1)Nc1cccc(S(=O)(=O)N2CCOCC2)c1	none
Cc1cccc(NC2SC(=O)N(c3ccccc3)C2=O)c1 (stereo not drawn)	Shiga inhibitor 71, Cycloheximide cs 53
O=C(CSc1nc2ccccc2o1)c1ccccc1	Shiga inhibitor active, Cycloheximide cs 47
COc1ccc(-c2nc3scc(CCNS(=O)(=O)c4ccc(F)cc4C)n3n2)cc1	none (no result: FBPA Giardia inh, LmPK inhibitor, Shiga inhibitor, Cycloheximide cs)
Cc1nnc(NC(=O)CSc2ccc(-c3ccco3)nn2)s1	Sm TGR block 14µM
CNc1ccccc1-c1nc2ccccc2n(C)c1=O	none
Cc1cc(NC(=O)c2ccccc2F)n(-c2nc3ccccc3[nH]2)n1	none
CN(C)c1ccc(/C=C2\C(=O)Nc3ccccc32)cc1	Shiga inhibitor 78, Cycloheximide cs 76 (no result: LmPK inhibitor, Sm TGR block, TbPYK inhibitor)
CC1SCC(=NOCc2ccccc2)CS1 (stereo not drawn)	Shiga inhibitor 114, Cycloheximide cs 38
